In ChEMBL document CHEMBL3988442, “University of Dundee, Small-Polar-MMV Screening Library” (2021):
Among all 69,000 compounds or so, about 950 (1.4%) showed an effect of 50% or more. The sample as a whole holds a higher share of strong results than the screen did.

system: Mycobacterium tuberculosis; test: Cornell M. t heat shock assay; assay type: functional, organism-based; design: dose or concentration left out as unconfirmed; also: in the data most compounds retested in dose-response had high values

| SMILES | Percent Effect |
| --- | --- |
| O=C(O)C(F)(F)F.O=C1COC2(CCN(S(=O)(=O)C3CC3)CC2)CN1c1cccnc1 | -24.7% |
| CCOCC1CN(C2CCCC2)Cc2cnn(CC3CCOCC3)c21.O=C(O)C(F)(F)F.O=C(O)C(F)(F)F (stereo not given) | -13.36% |
| Cc1nc[nH]c1CN1C[C@@H]2CC[C@H](C1)N(C(=O)c1cnn(C)c1)C2 | -6.364% |
| Cc1ccccc1C(C)N(C)Cc1nc2c(cnn2C)c(=O)[nH]1 (stereo not given) | -10.61% |
| CCc1cn[nH]c1C1CCN(c2cc(C)c3ccc(OC)cc3n2)CC1 | -17.8% |
| Cc1nc(Cn2c3c(ccc2=O)CC(NC(C)C)CC3)cs1.O=C(O)C(F)(F)F.O=C(O)C(F)(F)F (stereo not given) | 34.33% |
| Cc1ccc(OCC(=O)N2CCCC(n3nc(C)nc3C)C2)cc1 (stereo not given) | -13.19% |
| CN(C)C(=O)[C@H]1CO[C@H]2CCN(c3ncc(F)cn3)C[C@H]2C1.O=C(O)C(F)(F)F | 5.292% |
| O=C(O)C(F)(F)F.O=C(c1ccoc1)N1CC[C@@H]2O[C@@H](COCCN3CCCC3)CC[C@@H]21 | -1.941% |
| O=c1[nH]c(-c2ccccn2)nc2c1CCN(Cc1cccc(O)c1)C2 | 53.42% |
| O=C(O)C(F)(F)F.O=C(c1cscn1)N1CC[C@]2(C[C@@H](OCCN3CCCC3)CO2)C1 | 0.0126% |
| Cc1nnc([C@]23COC[C@H]2CN(S(=O)(=O)c2cccnc2)C3)o1.O=C(O)C(F)(F)F | 48.22% |
| CCCn1ncc(-c2ccnc(NC3CC(C)(C)NC(C)(C)C3)n2)c1C | -32.44% |
| Cc1ccc(CN2CCC3(CC2)COCCN3S(C)(=O)=O)o1.O=C(O)C(F)(F)F | 38.18% |
| CC(C)c1cnc(CN(C)C2CCN(CCc3ccccn3)C2)o1 (stereo not given) | -13.05% |
| COc1cc(C(=O)Nc2nc(C)no2)cc(Cl)c1OC | 101% |
| Cn1c(CCNc2nccnc2C#N)nc2cc(Cl)ccc21 | -3.646% |
| C[C@H](NC(=O)OC(C)(C)C)c1nnc(S(=O)(=O)Cc2cccc(F)c2)o1 | -6.703% |
| Cc1ccc2c(c1)C(NCc1ccccn1)CC2 (stereo not given) | 89.07% |
| CNc1oc(-c2ccc(OC)c(S(=O)(=O)N(C)C)c2)nc1C#N | 4.952% |

| SMILES | Percent Effect |
| --- | --- |
| CN(C)c1ncnc2c1CCN(CC1CCCC1)CC2.O=C(O)C(F)(F)F | 2.211% |
| COc1cccc(CN2CCCC2c2ccc[nH]2)c1 (stereo not given) | -7.682% |
| Cc1cc(C(=O)N2CCN(c3nc4c(C)cccc4s3)CC2)no1 | 96.55% |
| CC(C)CN1CCN(C)C2(CCN(Cc3ccsc3)CC2)C1=O.O=C(O)C(F)(F)F.O=C(O)C(F)(F)F | -18.88% |
| Br.CCOc1ccc(N(CC(=O)c2ccccc2)C2=NCCCCC2)cc1 | 104.1% |
| Cc1cnc(C(=O)N2Cc3ncn(C)c3C(COCC(C)C)C2)cn1.O=C(O)C(F)(F)F (stereo not given) | 6.608% |
| O=C(CSc1nnc(N2CCNCC2)s1)Nc1ccccc1.O=C(O)C(F)(F)F | -1.012% |
| CCCc1noc(CN2CCCC2c2ccsc2)n1 (stereo not given) | 4.131% |
| CCc1cc(NCCc2cnccn2)n2nc(C)c(C)c2n1 | 78.14% |
| Cc1nc(C2(O)CCCNCC2)sc1CCOc1ccc(F)cc1.Cl (stereo not given) | -29.66% |
| O=C1CCCN1CCN1CCCC(c2ccn[nH]2)C1 (stereo not given) | 4.433% |
| Cn1ccc(-c2cc(C(=O)N3CCC(O)CC3)c3ccccn23)n1 | 65.18% |
| CCN(CC)CCN1CC[C@H]2OCC[C@@]2(C(=O)N2CCOCC2)C1.O=C(O)C(F)(F)F.O=C(O)C(F)(F)F | 6.776% |
| O=C(c1cocn1)N1C[C@@H]2COC[C@]2(COc2cccnc2)C1 | 75.2% |
| CC[C@@H]1N(Cc2ccco2)CCC[C@]12CCC(=O)N2C.O=C(O)C(F)(F)F | -19.47% |
| c1cncc(-c2nc3c(c(NCC4(c5ccncc5)CC4)n2)CCC3)c1 | -38.69% |
| CNc1cncc(C2CCCN2Cc2ccnc(C)n2)n1 (stereo not given) | -20.32% |
| Cc1cc(C)cc(CNC(c2ccccc2)c2nccn2C)c1 (stereo not given) | 112.3% |
| Cc1ccc(CN2C[C@@H]3C[C@H](C(=O)NCC4CC4)N(C)[C@@H]3C2)o1.O=C(O)C(F)(F)F.O=C(O)C(F)(F)F | -27.97% |
| CC(C(=O)NN1CCOCC1)n1nc(C(F)(F)F)c(Cl)c1C1CC1 (stereo not given) | -25.21% |

| SMILES | Percent Effect |
| --- | --- |
| Cc1ncc2c(n1)CN(CCCc1ccccc1)CC2 | 3.621% |
| CCOCC1CN(Cc2ccoc2)Cc2nn(C)cc21.O=C(O)C(F)(F)F (stereo not given) | -18.76% |
| CCCNC(=O)CCNc1cncc(-n2nc(C)cc2C)n1 | -16.72% |
| COCC(C)NCc1ccc2[nH]c(C)c(C)c2c1 (stereo not given) | -11.87% |
| O=C(O)C(F)(F)F.O=C(O)C(F)(F)F.c1cncc(C2COC3(CCN(CC4CCOCC4)CC3)C2)c1 (stereo not given) | -13.27% |
| O=C(O)c1ccc(SCC(=O)c2ccccc2)nc1 | 25.44% |
| Cc1ncnc(N2CCCN(c3nc4ccccc4s3)CC2)c1C | 10.22% |
| C[C@H](N)Cn1nc(-c2cccs2)oc1=O.Cl | -14.47% |
| CC(C)=CCN1C(=O)[C@H]2CC[C@@H]1CN(C(=O)CCc1n[nH]c(C)c1C)C2 | -27.57% |
| CC(=O)N1CCC2(CC1)CN(C(=O)[C@@H]1CSCN1)c1ccc(Cl)cc12.O=C(O)C(F)(F)F | 52.14% |
| COc1ccc(OC)c(C2CCN(c3ccc4cc[nH]c4n3)C2)c1 (stereo not given) | 103.8% |
| CCc1nc(CN2CCCN(C(=O)c3cn[nH]c3C)CC2)cs1 | 14.33% |
| O=C(C1CCCO1)N1CCC2(CC1)COCCN(Cc1cccnc1)C2.O=C(O)C(F)(F)F.O=C(O)C(F)(F)F (stereo not given) | -5.406% |
| CN(C)CCN1CCO[C@H]2CN(C(=O)c3ccsc3)C[C@H]21.O=C(O)C(F)(F)F.O=C(O)C(F)(F)F | 25.92% |
| O=C(O)C(F)(F)F.O=C(O)C(F)(F)F.O=C1CC[C@H]2[C@H](CCN2Cc2ccccn2)N1CC1CCOCC1 | -34.7% |
| COc1ccc(-c2nc(CN3CCCC(OC)C3)c(C)o2)c(F)c1 (stereo not given) | 93.73% |
| CN(CC1CCCO1)c1nc(-c2cccnc2)nc2c1CCNCC2 (stereo not given) | -30.46% |
| Cc1nc(NCc2cccnc2)c2c(n1)c(C)nn2C | 15.35% |
| COCC1CN(c2ncc(F)cn2)Cc2cnn(C)c21.O=C(O)C(F)(F)F.O=C(O)C(F)(F)F (stereo not given) | 9.404% |
| Cc1nc(CN(C)C)cc(N2CCCC(COc3ccc(F)cc3)C2)n1 (stereo not given) | 82.2% |
